Screens (PubChem)
gsp agonist = gsp mutant agonism; gsp mutant cells, cAMP HTRF, 30 min; Potency, µM (doses to about 76.9 µM), without a hit: at the highest dose activation (cAMP increase), usual class: activators; actives 0.13% (n = 340,000); active = well fitted activation curve with a large enough effect; inconclusive = small, poorly fitted or top-dose-only effect, or another doubt; inactive = no such curve, though single readings can be large or run the other way; cell line not stated here;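 also: phosphodiesterase inhibitor Ro 20-1724 added with compounds to block cAMP breakdown; potency is read from the fitted curve at half-maximal effect; nearly all actives have a fitted effect of over 60% in size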
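Cells stably selected in G418 were plated at 2000/well, grown 16-24 hr, then given compounds in DMSO with the PDE inhibitor […] (300 uM solution added) for 30 min at 37C; cAMP was read by HTRF.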
gsp antag = antagonizes gsp, the McCune-Albright syndrome mutation; gsp-mutant cells, cAMP HTRF, 30 min; Potency, µM (series often up to 76.9 µM), without a hit: top-dose activity change, negative = inhibition, hits mostly inhibitors; actives 0.4% (n = 340,000); AID 624288; calls by dose curve; cell line not stated here;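 also: intracellular cAMP measured with PDE inhibitor Ro 20-1724 present during compound exposure; potency is read from the fitted curve at half-maximal effect; % is scaled to controls: 0 for no effect and ±100 for the full control effect; nearly all actives have a fitted effect of over 65% in size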
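G418-selected cells were plated in DMEM/10% FBS for 16-24 h at 37C, then treated with compounds plus the PDE inhibitor […] (300 uM solution added) for 30 min at 37C. Intracellular cAMP was measured by HTRF after 30 min lysis at room temperature.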
RXFP1 antagonist = blocks the human relaxin receptor RXFP1. Q9HBX9. HEK293-RXFP1, relaxin-stimulated cAMP HTRF, 30 min; active compounds read low. activity change, negative = inhibition, % at 57.5 µM. actives 0.59% (n = 350,000). AID 1259400;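 active = activity change of -60% or lower, but not beyond a set lower limit; inconclusive = change between -60% and -40%, or beyond the set limit; inactive = change above -40%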; also: % is scaled to controls: 0 for no effect and ±100 for the full control effect
Target sequence (Q9HBX9 whole entry, looked up): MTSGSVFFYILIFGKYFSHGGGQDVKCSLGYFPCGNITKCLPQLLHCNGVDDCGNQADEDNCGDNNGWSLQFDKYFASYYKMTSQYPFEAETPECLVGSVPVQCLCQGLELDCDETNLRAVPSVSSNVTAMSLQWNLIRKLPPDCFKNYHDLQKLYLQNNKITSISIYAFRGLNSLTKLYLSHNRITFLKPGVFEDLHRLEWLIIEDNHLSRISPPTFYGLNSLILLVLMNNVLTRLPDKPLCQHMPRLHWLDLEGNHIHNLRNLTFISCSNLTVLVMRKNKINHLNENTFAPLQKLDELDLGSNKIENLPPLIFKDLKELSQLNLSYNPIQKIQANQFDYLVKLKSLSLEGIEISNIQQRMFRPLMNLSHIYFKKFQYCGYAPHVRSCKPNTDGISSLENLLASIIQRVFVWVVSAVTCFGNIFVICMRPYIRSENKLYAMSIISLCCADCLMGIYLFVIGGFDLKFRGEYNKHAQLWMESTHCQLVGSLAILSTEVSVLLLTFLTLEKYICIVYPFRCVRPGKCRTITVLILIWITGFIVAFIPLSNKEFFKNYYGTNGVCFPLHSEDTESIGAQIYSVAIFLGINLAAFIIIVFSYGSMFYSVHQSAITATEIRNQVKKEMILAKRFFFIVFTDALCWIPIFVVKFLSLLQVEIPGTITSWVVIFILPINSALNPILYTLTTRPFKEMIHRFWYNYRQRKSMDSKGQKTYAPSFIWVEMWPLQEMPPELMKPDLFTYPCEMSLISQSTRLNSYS
RXFP1 agonist = agonists of human relaxin receptor RXFP1; Q9HBX9; HEK293T-RXFP1 cAMP TR-FRET, 30 min; response scale: percent of porcine relaxin response, buffer zero; Potency, µM (series often up to 57.5 µM), for the others: at the highest dose activation, actives largely listed as activators; actives 0.3% (n = 370,000); active = well fitted activation curve with a large enough effect; inconclusive = small, poorly fitted or top-dose-only effect; also: potency is read from the fitted curve at half-maximal effect; % is scaled to controls: 0 for no effect and ±100 for the full control effect; nearly all actives have a fitted effect of over 60% in size
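HEK293 cells stably expressing RXFP1, treated 30 min at 37C with compounds plus PDE4 inhibitor Ro 20174; cAMP measured by HTRF TR-FRET. Normalized to buffer and 29 nM porcine relaxin; EC50 by Hill fit.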
* = called active by the depositor; ? = inconclusive; . = no result shown; ! = a repeat was not active; [ ] = another dose, or the depositor's remark. In the library only some 0.9% were active in any assay of this set; here they are far more common.

SMILES	gsp agonist	gsp antag	RXFP1 antagonist	RXFP1 agonist
COc1ccc2c(C)c(CCC(=O)NCCc3ccc(OC)c(OC)c3)c(=O)oc2c1	.	.	-5	1%
CC1CCCCC1NC(=O)COC(=O)c1c2c(nc3ccccc13)/C(=C\c1ccco1)CC2 (centres undefined)	?	-13%	-65*	.
O=S(=O)(c1ccccc1)c1nc(-c2ccco2)oc1SCc1ccc(F)cc1	.	.	-9	0%
CCCOc1ccc(C2C(=O)N(C3CCCCCC3)CC(=O)N2CCCOCC)cc1OC (centres undefined)	.	.	10	1%
COc1ccc(Cl)cc1NC(=O)C1CCCN(c2ncnc3onc(C)c23)C1 (centres undefined)	.	.	-19	2%
O=C(Cn1c(-c2cccs2)cc2ccccc21)NCc1ccccc1Br	.	.	-14	1%
N#Cc1c(NC(=O)/C=C/c2ccco2)sc2c1CCCC2	-3%	5%	-22	3%
Cc1ccc(O)c(C(=O)c2cc(C#N)c(=O)n(Cc3ccccc3)c2)c1	-11%	-17%	-90*	1%
CC(C)Oc1ccc(CNC(=O)Cc2ccc(NC(=O)N3CCSc4ncccc43)cc2)cc1	.	.	-14	0%
O=C(O)CC/C(=C/c1cccc(NC(=O)c2ccccc2Cl)c1)c1nc2ccccc2s1	11%	?	8	.
COc1cc(C2c3c(-c4ccccc4)n[nH]c3C(=O)N2c2ccccc2)ccc1O (centres undefined)	1%	0%	4	1%
CCN(CC)S(=O)(=O)c1ccc(N(C)C)c(NC(=O)CSCc2c(C)noc2C)c1	26%[15.4 µM]	6%	13	0%
CC(C)(C)C(=O)NC(=S)NNC(=O)C(c1ccccc1)c1ccccc1	-3%	-1%	-94*	0%
O=C(CNC(=O)c1ccccc1Br)N/N=C/c1ccccc1O	-17%[15.4 µM]	-20%	8	0%
CCOC(=O)N1CCc2c(sc3c2c(=O)n(Cc2ccccc2)c(=O)n3CC(=O)Nc2ccc(C)cc2C)C1	.	.	1	1%
COc1ccc(C(=O)N2CC(=O)Nc3ccc(C)cc3C2c2ccc(F)cc2)c(OC)c1 (centres undefined)	.	.	-6	0%
CCOC(=O)c1c(NC(=O)CSc2nc3ccc(OC)cc3[nH]2)sc2c1CC(C)(C)NC2(C)C	3%[15.4 µM]	-6%	-62*	0%
O=C(NOCC1CC1)c1ccc(F)c(F)c1Nc1ccc(I)cc1Cl	.	.	-22	.
O=C(c1ccccc1)C(CCC(CN1CCOCC1)C(=O)c1ccccc1)CN1CCOCC1 (centres undefined)	13%	12%[15.4 µM]	-68*	1%
COC(=O)C1C(=O)c2c([nH]c(C(=O)OC3CCCC3C)c2C)CC1C (centres undefined)	-42%	-23%	-63*	1%
CN(C)C(=S)Nc1cccc(-c2n[nH]c(=S)o2)c1	7%[15.4 µM]	0%	-4	20%
O=C(CCCn1c(=S)[nH]c2cc3c(cc2c1=O)OCO3)NCc1ccco1	4%[15.4 µM]	10%	-64*	6%
CCOC(=O)c1cc(-c2ccccc2)n(CC(=O)N(C)c2ccc(OC)cc2)c1C	.	.	-74*	-3%
CCOc1cc2[nH]c(=S)n(CCCC(=O)NCc3ccco3)c(=O)c2cc1OCC	29%	11%	?	1%
COc1ccc(N(C)C(=O)c2ccc3c(Cl)c4c(nc3c2)CCCC4)c(OC)c1	-20%	?	-96*	2%
SMILES	gsp agonist	gsp antag	RXFP1 antagonist	RXFP1 agonist
Cc1ccc(S(=O)(=O)N2CCN(C(=O)CNC(=O)c3sc4ccccc4c3Cl)CC2)cc1	11µM*	-33%	-14	8%
CCCCC/C(C=O)=C\c1ccccc1	.	.	8	.
CCc1nc(Nc2cccc(O)c2)c2oc3ccccc3c2n1	22%	-26%	-76*	5%
CCC(=O)OCCNc1cc(SCCC(=O)OC)c2nonc2c1[N+](=O)[O-]	?	0%	-34	1%
CCOc1cc(/C=N/NC(=O)c2ccccc2OCc2ccc(F)cc2)ccc1O	?	35µM*	5	-3%
OC(COC(c1ccc(F)cc1)c1ccc(F)cc1)CN1CCc2ccccc2C1 (centres undefined)	-56%	4%	-62*	-3%
CCOC(=O)c1ccc(NC(=O)c2sc3nc(N4CCOCC4)c4c(c3c2N)CCCC4)cc1	18µM*	-2%	28	9%
CC(C)=C1C2CCC1C(C(=O)Nc1sc(C)c(-c3ccc(C(C)C)cc3)c1C(N)=O)C2C(=O)O (centres undefined)	0%	32µM*	-3	0%
CSc1cccc(NC(=O)C2CCN(S(=O)(=O)c3cnc[nH]3)CC2)c1	-6%	10%	-63*	3%
CCOC(=O)C1CCN(C(=O)c2sc3ncn(CC(=O)N4CCCCC4)c(=O)c3c2C)CC1	16µM*	.	2	.
CS(=O)(=O)c1ncc(Cl)c(C(=O)Nc2ccc3ccccc3c2)n1	-19%	4%	-93*	1%
Cc1nc2ncnn2c(N2CCN(C(c3ccccc3)c3ccccc3)CC2)c1C	1%	-36%	-116*	0%
CCCCN(CC)CCCNC(=O)c1ccc2c(c1)N(Cc1ccc(C)cc1)C(=O)c1ccccc1S2	.	.	-66*	1%
CN(C)c1ccc(-c2nc(-c3cccs3)c(-c3cccs3)[nH]2)cc1	.	.	-1	12%
COc1ccccc1Nc1c2c(nc3ccc(NC(=O)c4cccc(OC)c4OC)cc13)CCCC2	.	.	-29	1%
Nc1ncc(S(=O)(=O)NCc2ccccc2)cn1	.	.	2	0%
O=C(CCCn1c(=S)[nH]c2ccccc2c1=O)N1CCCCC1	8%	11%	?	0%
COc1cc(C(C)=O)ccc1OCC(O)CNCC(O)c1ccccc1 (centres undefined)	?	15%	5	-1%
CCCCC(=O)NC(c1ccc([N+](=O)[O-])cc1)c1c(O)ccc2ccccc12 (centres undefined)	3%[15.4 µM]	?	-62*	0%
Clc1ccc(C(c2ccccc2Cl)C(Cl)Cl)cc1 (centres undefined)	.	-15%	-74*	-2%
CCOCCCn1c(=N)c(C(=O)NCc2cccnc2)cc2c(=O)n3cc(C)ccc3nc21	.	.	.	9%
COc1ccc(-c2nc3cc(C(C)C)ccc3o2)cc1NC(=O)COc1ccc(C)cc1C	.	.	-5	0%
O=S(=O)(O)OCC1OC(OC2(COS(=O)(=O)O)OC(COS(=O)(=O)O)C(OS(=O)(=O)O)C2OS(=O)(=O)O)C(OS(=O)(=O)O)C(OS(=O)(=O)O)C1OS(=O)(=O)O (centres undefined)	.	.	19	.
O=C1CN(C(=O)Nc2ccccc2Cl)C(c2ccccc2)c2c(sc3c2CCCC3)N1 (centres undefined)	.	.	-19	0%
Cc1ccc(NC(=O)C2SC(=Nc3ccccc3)C(C(=O)Nc3ccc(Cl)cc3)=C2N)cc1 (centres undefined)	-9%[15.4 µM]	-8%	-66*	-1%
SMILES	gsp agonist	gsp antag	RXFP1 antagonist	RXFP1 agonist
Cc1ccc(C(=O)Nc2ccccc2C(=O)O)cc1S(=O)(=O)N1CCCCCC1	.	.	-102*	0%
COc1ccc(N2CCN(C(=O)C3CCN(c4nc5ccc(C)cc5[nH]4)CC3)CC2)cc1	.	.	-25	-1%
COc1cc(S(N)(=O)=O)cc(C(=O)O)c1OC	.	.	-7	.
CCOC(=O)C1CCN(c2nc3ccccc3nc2Cl)CC1	.	.	.	7%
C=CC(=O)N1C/C(=C/c2ccc(Cl)cc2)C(=O)/C(=C\c2ccc(Cl)cc2)C1	29%	4%	-67*	.
COc1cc2ccccc2cc1C(=O)Nc1ccc(C)cc1	5%	32µM*	-16	0%
